# Test results taken from PubChem BioAssay.
# Legend:
# [1] = inhibitors of PAF-induced NFkB signaling in CF airway cells, dose response, cell-based, uHTS hits, panel, cytotoxicity readout (AID 624344); conditions: CF bronchial epithelial cells, PAF-induced NFkB reporter inhibition, with PAF, run 1; at 79 µM (top of the series) unless noted
# [2] = as above; conditions: CF bronchial epithelial cells, PAF-induced NFkB reporter inhibition, with PAF, run 2; at 79 µM (top of the series) unless noted
Structure (SMILES),inhibition [1] [%],inhibition [2] [%]
Cn1c(Sc2ccc(Cl)cc2)c(C=O)c2ccccc21,119,107
CCOC(=O)Nc1nc(-c2ccccc2)c(C(=O)c2ccccc2)s1,99.4,78.8
CCC(Oc1ccccc1)C(=O)Nc1ncc([N+](=O)[O-])s1 (stereo not given),112,98.9
COc1ccc2ncn(-c3ccccc3)c2c1,104,101
Cc1ccnc(Nc2nc(-c3sc(C)nc3C)cs2)c1,107,104
COc1cc(-c2cnc3c(NC=O)cc(-c4ccc(C)cc4)cn23)cc(OC)c1OC,70.3,70.5
FC(F)(F)c1nnc2c(Sc3ccccc3)nc3ccccc3n12,92.8,88.4
O=[N+]([O-])c1cccc(/C=N/Nc2cc(N3CCOCC3)ncn2)c1,116,102
O=C(Nc1ccccc1)c1cc2ccccc2c(=O)s1,50.8,85.2
CC1CCN(Cc2c(C(=O)N/N=C/c3ccc(C(C)(C)C)cc3)nnn2-c2nonc2N)CC1,98.1,108
CCCc1cc(-c2[nH]ncc2-c2ccc3c(c2)OCCCO3)c(O)cc1O,108,102
Cc1cnc(NC(=O)CCCc2nc3ccccc3s2)s1,101,114
N#CC(C#N)c1ccnc2ccccc12,110,102
CC(C)(C)c1nc(NC(=O)Nc2ccccc2)sc1Br,107,103
COc1ccc(C(=O)Nc2cccc(NC(=O)c3ccc(OC)c(OC)c3)n2)cc1OC,106,102
CN(c1ncnc(N)c1[N+](=O)[O-])C1CCS(=O)(=O)C1 (stereo not given),96.8,104
CCOC(=O)c1[nH]c2c(c1C)C(=O)CC(c1ccco1)C2 (stereo not given),40.8,98.7
O=C(CN1C(=O)CCC1=O)Nc1nc(-c2nc3ccccc3s2)cs1,84.7,85.9

Structure (SMILES),inhibition [1] [%],inhibition [2] [%]
CCCNC(=O)COC(=O)c1ccccc1C(=O)c1ccc(Cl)c([N+](=O)[O-])c1,96.2,99.9
COc1ccc2c(c1OC)C(=O)N1c3ccccc3C(=O)N(c3ccccc3)C21 (stereo not given),112,102
COc1ccc(CN(CCC(c2ccc(F)cc2)C2CCOC(C)(C)C2)C(=O)c2ccco2)cc1 (stereo not given),105,111
CC(=O)Nc1ccc(-c2ccnc3c2CC(C(=O)NCc2ccco2)O3)cc1 (stereo not given),70,78
O=S(=O)(Nc1ccc(Cl)cc1NS(=O)(=O)c1ccccc1)c1ccccc1,114,85.8
Cc1nc2c(O)c3c(c(O)c2nc1C)C1C=CC3CC1,114,103
CC(=O)Oc1ccc(N(C(C)=O)S(=O)(=O)c2cccs2)c2ccccc12,92.7,62.6
COc1ccc(NC(=O)Nc2nnc(-c3ccncc3)s2)cc1,67.9,68.6
O=C1NC(=S)N/C1=C/c1cccnc1,97.5,103
CCN1CCN(Cc2ccc(NC(=O)c3ccc(C)c(NC(=O)c4cc(-c5ccc(Br)cc5)n[nH]4)c3)cc2C(F)(F)F)CC1,102,112
COc1ccc(-c2cn[nH]c2-c2ccc(OCc3ccccc3F)cc2O)cc1OC,113,98.3
CC(C)c1nc(Cl)c(C#N)c2c1CCCC2,96.5,112
CN1CCN(S(=O)(=O)c2ccc(Sc3nnnn3-c3ccccc3)c([N+](=O)[O-])c2)CC1,109,99.5
COc1ccc(/C=C/C(=O)c2cc(F)ccc2OC(=O)c2ccccc2C)cc1OC,4.66,90.3
Cc1cc2cc(CCNC(=O)C(=O)c3c[nH]c4ccccc34)c(=O)[nH]c2cc1C,94.2,95.5
O=C(Nc1cccc(Cl)c1)Nc1cc(S(=O)(=O)N2CCCCC2)ccc1Cl,117,97.2
Cc1ccc(S(=O)(=O)CC(CN2CCCCC2)N2CCCCC2)cc1 (stereo not given),102,109
